An excerpt weighted towards active compounds, which were near 5% of everything screened.
Vaccinia Venus: qHTS for Stage-Specific Inhibitors of Vaccinia Orthopoxvirus: Venus Reporter Primary qHTS; Potency, µM (doses to about 36.5 µM), inactives show at the top dose activity change, negative = inhibition, actives largely listed as inhibitors; 330,000 tested, 0.46% active; AID 720580, 2013; Vaccinia virus Venus reporter expression, fluorescence; calls by dose curve; tested in A549 cells; also: potency is read from the fitted curve at half-maximal effect; nearly all actives have a fitted effect of over 30% in size
LmPK inh: qHTS Assay for Inhibitors of Leishmania Mexicana Pyruvate Kinase (LmPK) | purified LmPK, Kinase-Glo ATP luminescence, 1 h | Q27686 | 290,000 tested, 0.37% active | Potency, µM (top dose mostly 57.5 µM), for the others: at the top dose activity change, negative = inhibition, most hits filed as inhibitors; also: potency is read from the fitted curve at half-maximal effect
Target sequence (Q27686 whole entry, looked up): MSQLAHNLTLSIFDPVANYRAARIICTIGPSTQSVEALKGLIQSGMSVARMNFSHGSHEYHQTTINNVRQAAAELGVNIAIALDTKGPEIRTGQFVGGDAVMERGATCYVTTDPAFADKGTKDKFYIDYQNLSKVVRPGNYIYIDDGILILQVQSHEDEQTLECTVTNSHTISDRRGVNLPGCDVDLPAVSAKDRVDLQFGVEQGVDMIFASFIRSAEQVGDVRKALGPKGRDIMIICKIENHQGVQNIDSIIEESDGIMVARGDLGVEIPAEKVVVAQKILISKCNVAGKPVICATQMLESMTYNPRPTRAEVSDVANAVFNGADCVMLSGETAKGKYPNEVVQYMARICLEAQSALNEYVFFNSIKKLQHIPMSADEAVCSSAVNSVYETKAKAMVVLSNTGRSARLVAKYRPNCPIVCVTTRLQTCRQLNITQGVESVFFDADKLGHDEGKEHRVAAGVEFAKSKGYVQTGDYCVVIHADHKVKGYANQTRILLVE
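Screened at intermediate enzyme activity to detect both inhibitors and activators: LmPK at 0.1 nM, with a 0.5 nM enzyme column as activation reference. PEP 0.5 mM, ADP 0.1 mM; ATP detected by luminescence after 1 h.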
Vaccinia mCherry: qHTS for Stage-Specific Inhibitors of Vaccinia Orthopoxvirus: mCherry Reporter Primary qHTS | Potency, µM (series often up to 36.5 µM), for inactives: top-dose activity change, negative = inhibition, usual class: inhibitors | 310,000 tested, 0.63% active | Vaccinia virus mCherry reporter infection, fluorescence | AID 720579, 2013; calls by dose curve; tested in A549 cells; also: potency is read from the fitted curve at half-maximal effect; nearly all actives have a fitted effect of over 35% in size
HCMV inh: qHTS Assay for inhibitors of the human cytomegalovirus (HCMV) | AID 1259415, 2018 | activity change, negative = inhibition, % at 57.5 µM | 410,000 tested, 4.5% active | HFF cells, HCMV-luciferase reporter, 72 h; stronger effect = lower value; in the data active = activity change below about -60%; inconclusive = no clear call, values can overlap the other calls; inactive = above about -39%
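Two compound doses tested in HFFs infected with HCMV-luciferase, MOI 1 PFU/cell, 72 h at 37C. Lysate luminescence read with OneGlo; data normalized against buffer-only and 10uM Salinomycin inhibitor controls.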
Tb PYK inh: qHTS of Trypanosoma Brucei Inhibitors; TbPYK enzyme, Kinase-Glo Plus ATP luminescence, 45 min; Potency, µM (series often up to 76.8 µM), inactives show at the top dose activity, negative = inhibition, most hits filed as inhibitors; 410,000 tested, 0.12% active; AID 624173, 2012; also: potency is read from the fitted curve at half-maximal effect; nearly all actives have a fitted effect of over 50% in size
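Quantitative HTS: titrated library compounds versus trypanosomal pyruvate kinase in TEA buffer (pH 7.2) containing KCl, MgCl2, BSA and Tween-20. Reactions were initiated with ADP, 130 uM final. Kinase-Glo Plus luminescence was read after 45 min at RT.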
* hit, by the source's call; i = inactive; ? = inconclusive; · = not tested or not shown; [ ] = dose if it differs, or a comment. Unless noted, calls follow the shape of the dose curve; as a rule, active = well fitted curve in the direction sought with a large enough effect; inconclusive = small, poorly fitted or top-dose-only effect, or another doubt; inactive = no such curve, though single readings can be large; an effect the other way counts as inactive or inconclusive. % is scaled to controls: 0 for no effect and ±100 for the full control effect.

SMILES	Vaccinia Venus	LmPK inh	Vaccinia mCherry	HCMV inh	Tb PYK inh
CCS(=O)(=O)N1Cc2ccccc2CC1C(=O)Nc1ncc(C)s1 (stereo not given)	·	3.9%	·	23.5	2.6%
CC(C)CC1C(=O)N(Cc2cn(CCC3OCCO3)nn2)CCS(=O)(=O)N1Cc1ccc(-c2ccccc2)cc1 (stereo not given)	-21.1%	·	i	-18.8	-0.4%
CCOc1ccc(N(CC(=O)Nc2cccc(N(C)S(C)(=O)=O)c2)S(=O)(=O)c2ccccc2)cc1	?	1.6%	?	-64.0*	-2.9%
COc1cc(/C=N/NC(=O)CCn2cnc(-c3ccccc3)c2-c2ccccc2)ccc1O	?	-3.9%	8.91µM*	-32.5	-3.6%
Cc1ccc(C(=O)NNC(=O)CCC(=O)Nc2cc(C)on2)cc1	2.4%	-8.9%	i	-21.1	-4.1%
CCc1ccc(/C=C2\SC(=S)N(CCCC(=O)N3CCN(C)CC3)C2=O)cc1	28.2µM*	·	?	-100.5*	-4.5%
COc1ccc(NC(=O)N2CCCc3cccc(C)c32)cc1	·	1.5%	·	-29.0	-0.2%
Clc1cccc(Cc2c(-c3ccco3)nc3ccc(Cl)cn23)c1	0.4%	·	4.0%	-18.3	20µM*
CC1=CC(C)(C)Nc2ccc(OC(=O)CN3C(=O)CCC3=O)cc21	72.8%	-2.7%	i	-94.1*	5.7%
CN(C)c1ccc(Nc2nc3ccccc3n3nnnc23)cc1	-9.2%[7.34 µM]	·	-7.9%[7.34 µM]	-61.8*	6.3%
COC(=O)C1=CN(c2ccc(OC)cc2)C=C(C(=O)OC)C1c1cccc(F)c1	·	9.6%	·	-8.4	1.9%
O=C(OCCO)c1c(-c2ccccc2)oc2c1C(OCCO)CCC2 (stereo not given)	-2.1%	·	-2.9%	-3.9	2.0%
O=C(Nc1ccc(N2CCCC2)cc1)c1cccc(-c2cc3ccccc3oc2=O)c1	-3.9%	-2.2%	i	-63.3*	-29.3%
CCN1C(=O)CSc2ccc(C(=O)NCc3ccccc3)cc21	·	7.0%	·	0.0	-1.1%
CCc1nc(N2CCN(C(=O)c3ccccc3)CC2)c(C#N)c2c1COC(C)(C)C2	?	-1.7%	?	-62.1*	-2.2%
COc1cc(OC)cc(C(=O)Nc2ccc3nc4n(c(=O)c3c2)CCCC4)c1	·	-8.7%	·	?	2.9%
O=C(/C=C/c1cccc(Br)c1)NC1CCN(Cc2ccccc2)CC1	-24.2%	-7.9%	-0.9%	?	0.3%
COc1ccc(CN2C(=O)C(C)N(C(=O)c3c(F)cccc3F)c3ccccc32)cc1 (stereo not given)	·	4.6%	·	?	1.3%
O=C1C(=O)c2c(C(=O)c3ccccc3)coc2-c2ccccc21	?	2.5%	?	-92.8*	-3.9%
C=C[C@@H]1c2cc(C)ccc2N(S(=O)(=O)c2ccc(C)cc2)[C@H](c2ccc(OC(C)=O)cc2)C1(C#N)C#N	?	·	?	-97.4*	-3.6%
COc1ccc(NC(=O)CSc2ccccn2)cc1OC	0.3%	-3.4%	-3.7%	8.6	0.5%
COc1ccc2[nH]cc(CCN=C(NC(=O)c3ccccc3C)Nc3nc(C)cc(C)n3)c2c1	-11.5%	·	-29.4%	?	-1.9%
COc1ccc2oc(C(=O)Nc3nccs3)c(C)c2c1	0.3%	·	1.9%	73.8	-7.2%
COc1ccc(NS(=O)(=O)c2cc(NC(=O)c3cccc(OCc4c(C)noc4C)c3)ccc2OC)cc1	-28.6%	-2.3%	?	-64.8*	5.1%
CCOC(=O)c1cccc(NS(=O)(=O)c2cnc[nH]2)c1	-8.6%	-2.2%	-12.7%	-27.1	6.1%
SMILES	Vaccinia Venus	LmPK inh	Vaccinia mCherry	HCMV inh	Tb PYK inh
Cc1ccc2c(c1)N(CC(=O)NCCCc1ccccc1)C(=O)c1cccnc1O2	6.6%	3.3%	-8.1%	-61.7*	3.3%
Cc1ccsc1C(=O)OCc1csc(-c2ccccc2)n1	-10.2%	15.8µM*	·	105.8	-23.5%
O=C(c1ccco1)N1CCN(c2ncnc3c2[nH]c2ccc(Br)cc23)CC1	-26.5%	4.2%	·	?	2.7%
CN1CCN(CC(=O)Nc2nc3c(s2)CCCC3)CC1	·	3.1%	·	101.2	1.7%
Cn1nnnc1Sc1ncnc2scc(Br)c12	·	·	·	-97.4*	-2.9%
Cc1ccc(CCNC(=O)C(C)n2nc(C)c3c(C)n(-c4ccc(C)cc4)nc3c2=O)cc1 (stereo not given)	-27.8%	·	?	-62.1*	3.7%
CCOC(=O)c1sc(N2C(=O)c3oc4cc(C)c(C)cc4c(=O)c3C2c2ccc(C)cc2)nc1C (stereo not given)	-12.8%	·	-3.9%	-111.2*	-2.2%
COc1ccc(Nc2cc(C)nc3nc(C)nn23)cc1Cl	-5.9%	2.5%	-12.1%	19.5	-1.0%
Cc1ccc(S(=O)(=O)N2CCC3CC2c2cc(Cl)ccc23)cc1 (stereo not given)	3.3%	·	-24.1%	-24.3	1.7%
O=c1c2[nH]c3ccc(Br)cc3c2ncn1CCCn1ccnc1	-11.5%	2.8%	-28.8%	-13.7	1.3%
CCCCCCSc1nnc(-c2cnn(-c3ccccc3)c2-n2cccc2)n1C	10µM*	4.0%	10µM*	-28.2	?
Cn1c(O)c(C(=Nc2ccccc2)SCc2ccccc2Cl)c(=O)n(C)c1=O	-28.7%	-3.1%	-27.7%	-64.9*	-15.9%
COC(=O)C[C@H]1C[C@H]2c3cc(NC(=O)Nc4ccc(C(F)(F)F)cc4)ccc3O[C@H]2[C@@H](CO)O1	-24.4%	·	-1.9%	-16.7	4.4%
O=S(=O)(Nc1ccc(Cc2ccncc2)cc1)c1ccc(Br)cc1	?	1.1%	-24.5%	-62.5*	2.2%
Cc1ccc(NC(=O)C2CCN(S(=O)(=O)c3ccc4c(c3)NC(=O)C(C)S4)CC2)cc1C (stereo not given)	-26.2%	4.0%	-5.1%	-61.6*	-2.4%
COc1ccccc1-n1cc([C@@H]2C[C@H]3CN(c4ccccc4)C(=O)[C@]34CCCN24)cn1	-15.6%	-1.6%	-17.1%	-96.9*	-9.6%
COCCn1c(=O)[nH]c2cc(C(=O)NCc3ccccc3Cl)ccc2c1=O	17.6%	·	?	-68.7*	-5.3%
O=C(CSc1nc2ccccc2c(=O)n1-c1ccccc1)N1CCCC1	·	-5.6%	·	6.2	4.4%
COc1ccc(CCN2C(=O)CC(NNC(=O)c3ccccc3Br)C2=O)cc1 (stereo not given)	-4.7%	-7.1%	i	-64.9*	-11.5%
CC(Sc1nc(N2CCOCC2)c2c(c1C#N)CC(C)(C)OC2)C(=O)O (stereo not given)	-6.1%	-0.3%	i	·	-27.7%
CC1=C(C(=O)N2CCOCC2)CC(CC(=O)NC(c2ccccc2)c2ccccc2)C(=O)N1CCC1=CCCCC1 (stereo not given)	-16.9%	·	i	11.8	0.9%
CN1CCN(Cc2ccc(Sc3ccc(Cl)cc3)c([N+](=O)[O-])c2)CC1	-15.4%	1.0%	-20.9%	-71.2*	5.6%
COc1ccc(N/N=C(\C#N)C(N)=O)cc1	4.3%	-7.1%	-6.5%	36.1	-1.4%
COc1cc(C(=O)Nc2ccn(C)n2)ccc1OC(F)F	·	·	·	-19.8	0.0%
O=C(CN1C(=O)c2ccccc2C1=O)c1ccccc1	11.0%	-0.2%	·	36.4	2.0%
O[C@H]1C[C@H](c2ccccc2)N(CC2CCCCC2)C[C@@H]1n1cc(-c2ccc(F)cc2)nn1	?	·	?	-100.8*	-10.1%
